Legend:
Assay in all cases: log2 ratio of Biotin-Ahx-Ub-VS probe labelling (fragment/DMSO); higher = less target engagement (more negative = stronger competition), active = hit call of the paper (q ≤ 0.05, log2 ratio ≤ -1)
Conditions in all cases: compound concentration: 200 uM; treatment time: 3 h
USP34 = USP34 (UniProt Q70CQ2)
How it was run: (§1)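 HEK293T lysate (495 µg per sample, in Tris/CHAPS/IGEPAL buffer with protease inhibitors) was treated in triplicate with fragment at 200 µM or with DMSO for 3 h. It was then treated with Biotin-Ahx-Ub-VS (0.5 µM final) for 1 h. Labelled DUBs were NeutrAvidin-enriched, digested with LysC and trypsin, and run by diaPASEF LC-MS/MS. Spectronaut label-free quantities were global-median-normalised. Values are average log2 ratios fragment/DMSO by unpaired t-test, using proteins with ≥2 unique peptides.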

USP36 = biological target: T1, USP36 (UniProt Q9P275)
T1 sequence (whole entry): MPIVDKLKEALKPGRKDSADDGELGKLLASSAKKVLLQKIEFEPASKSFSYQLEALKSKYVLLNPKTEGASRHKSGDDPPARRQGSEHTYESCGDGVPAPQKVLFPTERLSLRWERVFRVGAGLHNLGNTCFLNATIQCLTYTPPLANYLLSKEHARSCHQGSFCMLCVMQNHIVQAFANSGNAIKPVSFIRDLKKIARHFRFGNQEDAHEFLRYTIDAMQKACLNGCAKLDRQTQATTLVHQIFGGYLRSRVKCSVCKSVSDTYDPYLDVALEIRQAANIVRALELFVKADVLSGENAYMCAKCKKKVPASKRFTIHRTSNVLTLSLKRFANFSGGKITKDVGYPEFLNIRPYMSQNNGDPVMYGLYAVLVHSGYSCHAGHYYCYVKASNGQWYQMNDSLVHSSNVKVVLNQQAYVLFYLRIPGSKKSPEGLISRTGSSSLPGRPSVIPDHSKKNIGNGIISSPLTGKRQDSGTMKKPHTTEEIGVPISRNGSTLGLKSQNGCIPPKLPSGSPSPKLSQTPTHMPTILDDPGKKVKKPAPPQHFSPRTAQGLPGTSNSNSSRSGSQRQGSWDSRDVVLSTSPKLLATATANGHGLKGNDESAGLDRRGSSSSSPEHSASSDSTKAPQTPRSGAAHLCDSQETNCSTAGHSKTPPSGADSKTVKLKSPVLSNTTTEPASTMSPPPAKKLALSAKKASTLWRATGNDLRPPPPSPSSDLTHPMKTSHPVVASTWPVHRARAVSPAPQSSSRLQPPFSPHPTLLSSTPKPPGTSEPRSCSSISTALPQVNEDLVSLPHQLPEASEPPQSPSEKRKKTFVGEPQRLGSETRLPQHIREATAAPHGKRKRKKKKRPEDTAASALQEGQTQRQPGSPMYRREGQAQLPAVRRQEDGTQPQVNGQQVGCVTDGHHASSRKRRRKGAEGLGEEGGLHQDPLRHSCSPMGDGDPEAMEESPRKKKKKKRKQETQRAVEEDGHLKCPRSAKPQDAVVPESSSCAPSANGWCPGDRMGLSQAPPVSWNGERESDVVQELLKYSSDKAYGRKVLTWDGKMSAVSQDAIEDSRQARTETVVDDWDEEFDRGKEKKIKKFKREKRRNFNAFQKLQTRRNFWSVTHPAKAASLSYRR
How it was run: as §1

USP38 = biological target: T2, USP38 (UniProt Q8NB14)
T2 sequence (whole entry): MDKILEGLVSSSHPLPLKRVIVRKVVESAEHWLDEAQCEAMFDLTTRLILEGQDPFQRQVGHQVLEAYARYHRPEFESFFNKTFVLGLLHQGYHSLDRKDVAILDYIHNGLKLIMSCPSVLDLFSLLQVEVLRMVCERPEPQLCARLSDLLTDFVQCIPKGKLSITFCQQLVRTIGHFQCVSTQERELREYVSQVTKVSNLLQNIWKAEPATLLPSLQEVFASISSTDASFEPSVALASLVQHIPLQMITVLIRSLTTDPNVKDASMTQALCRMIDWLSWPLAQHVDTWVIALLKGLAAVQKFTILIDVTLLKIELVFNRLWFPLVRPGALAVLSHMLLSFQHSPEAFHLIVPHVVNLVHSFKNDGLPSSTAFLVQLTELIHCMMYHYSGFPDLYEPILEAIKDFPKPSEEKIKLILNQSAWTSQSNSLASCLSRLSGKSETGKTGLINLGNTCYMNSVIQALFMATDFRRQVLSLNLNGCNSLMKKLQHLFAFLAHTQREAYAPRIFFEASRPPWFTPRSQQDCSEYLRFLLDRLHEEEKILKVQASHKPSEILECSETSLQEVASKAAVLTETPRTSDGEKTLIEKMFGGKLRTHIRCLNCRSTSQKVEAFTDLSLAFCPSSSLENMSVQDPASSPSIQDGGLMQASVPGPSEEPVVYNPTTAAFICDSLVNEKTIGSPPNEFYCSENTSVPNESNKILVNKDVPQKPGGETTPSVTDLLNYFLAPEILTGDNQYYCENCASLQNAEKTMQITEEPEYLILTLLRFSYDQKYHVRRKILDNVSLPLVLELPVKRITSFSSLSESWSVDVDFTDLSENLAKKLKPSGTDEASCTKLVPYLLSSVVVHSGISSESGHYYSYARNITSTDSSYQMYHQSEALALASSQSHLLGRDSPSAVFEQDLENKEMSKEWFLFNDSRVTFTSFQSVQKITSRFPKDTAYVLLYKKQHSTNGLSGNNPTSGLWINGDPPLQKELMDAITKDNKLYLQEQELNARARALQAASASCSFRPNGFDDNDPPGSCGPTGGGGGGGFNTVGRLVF
How it was run: as §1

USP39 = biological target: T3, USP39 (UniProt Q53GS9)
T3 sequence (whole entry): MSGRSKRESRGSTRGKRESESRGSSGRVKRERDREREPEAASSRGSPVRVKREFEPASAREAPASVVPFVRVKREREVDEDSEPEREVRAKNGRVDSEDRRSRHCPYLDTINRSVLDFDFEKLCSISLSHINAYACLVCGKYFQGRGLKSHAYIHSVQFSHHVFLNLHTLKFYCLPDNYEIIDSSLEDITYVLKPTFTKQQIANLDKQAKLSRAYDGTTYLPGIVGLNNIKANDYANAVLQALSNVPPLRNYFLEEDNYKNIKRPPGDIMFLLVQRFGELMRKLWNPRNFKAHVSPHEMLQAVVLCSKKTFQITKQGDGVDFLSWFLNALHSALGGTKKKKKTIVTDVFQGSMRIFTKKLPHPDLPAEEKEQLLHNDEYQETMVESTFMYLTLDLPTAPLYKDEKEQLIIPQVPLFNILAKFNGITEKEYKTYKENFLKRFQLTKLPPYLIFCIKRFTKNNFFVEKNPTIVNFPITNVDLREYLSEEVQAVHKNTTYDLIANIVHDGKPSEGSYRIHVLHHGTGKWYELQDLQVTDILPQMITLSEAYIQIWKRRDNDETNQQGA
How it was run: as §1

USP4 = biological target: T4, USP4 (UniProt Q13107)
T4 sequence (whole entry): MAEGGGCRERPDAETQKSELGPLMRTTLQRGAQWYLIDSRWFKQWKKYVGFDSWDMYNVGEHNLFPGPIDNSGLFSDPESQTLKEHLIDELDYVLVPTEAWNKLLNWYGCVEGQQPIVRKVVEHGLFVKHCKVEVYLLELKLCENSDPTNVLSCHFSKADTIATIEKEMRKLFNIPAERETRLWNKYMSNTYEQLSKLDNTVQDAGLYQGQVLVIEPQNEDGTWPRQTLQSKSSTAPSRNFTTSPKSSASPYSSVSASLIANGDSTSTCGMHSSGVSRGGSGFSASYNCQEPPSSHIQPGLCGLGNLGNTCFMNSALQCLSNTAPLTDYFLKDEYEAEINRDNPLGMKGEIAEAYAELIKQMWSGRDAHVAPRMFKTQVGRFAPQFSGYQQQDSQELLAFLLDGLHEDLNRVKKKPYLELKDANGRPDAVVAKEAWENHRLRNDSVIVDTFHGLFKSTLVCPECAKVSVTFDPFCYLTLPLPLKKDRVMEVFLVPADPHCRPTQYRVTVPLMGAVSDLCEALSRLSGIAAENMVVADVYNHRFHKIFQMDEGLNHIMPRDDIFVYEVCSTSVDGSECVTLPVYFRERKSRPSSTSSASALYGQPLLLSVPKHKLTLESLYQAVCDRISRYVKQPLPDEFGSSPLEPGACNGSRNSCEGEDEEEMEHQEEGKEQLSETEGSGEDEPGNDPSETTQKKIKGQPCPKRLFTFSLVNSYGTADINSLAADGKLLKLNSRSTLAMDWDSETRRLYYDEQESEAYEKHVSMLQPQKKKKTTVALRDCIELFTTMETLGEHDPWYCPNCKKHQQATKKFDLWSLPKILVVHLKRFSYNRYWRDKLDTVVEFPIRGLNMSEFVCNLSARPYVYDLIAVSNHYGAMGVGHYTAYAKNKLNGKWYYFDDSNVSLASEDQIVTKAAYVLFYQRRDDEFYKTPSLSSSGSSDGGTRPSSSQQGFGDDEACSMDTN
How it was run: as §1

Measured: log2 ratio of Biotin-Ahx-Ub-VS probe labelling

Sequence of USP34 (Q70CQ2 whole entry, the tested form may be a part): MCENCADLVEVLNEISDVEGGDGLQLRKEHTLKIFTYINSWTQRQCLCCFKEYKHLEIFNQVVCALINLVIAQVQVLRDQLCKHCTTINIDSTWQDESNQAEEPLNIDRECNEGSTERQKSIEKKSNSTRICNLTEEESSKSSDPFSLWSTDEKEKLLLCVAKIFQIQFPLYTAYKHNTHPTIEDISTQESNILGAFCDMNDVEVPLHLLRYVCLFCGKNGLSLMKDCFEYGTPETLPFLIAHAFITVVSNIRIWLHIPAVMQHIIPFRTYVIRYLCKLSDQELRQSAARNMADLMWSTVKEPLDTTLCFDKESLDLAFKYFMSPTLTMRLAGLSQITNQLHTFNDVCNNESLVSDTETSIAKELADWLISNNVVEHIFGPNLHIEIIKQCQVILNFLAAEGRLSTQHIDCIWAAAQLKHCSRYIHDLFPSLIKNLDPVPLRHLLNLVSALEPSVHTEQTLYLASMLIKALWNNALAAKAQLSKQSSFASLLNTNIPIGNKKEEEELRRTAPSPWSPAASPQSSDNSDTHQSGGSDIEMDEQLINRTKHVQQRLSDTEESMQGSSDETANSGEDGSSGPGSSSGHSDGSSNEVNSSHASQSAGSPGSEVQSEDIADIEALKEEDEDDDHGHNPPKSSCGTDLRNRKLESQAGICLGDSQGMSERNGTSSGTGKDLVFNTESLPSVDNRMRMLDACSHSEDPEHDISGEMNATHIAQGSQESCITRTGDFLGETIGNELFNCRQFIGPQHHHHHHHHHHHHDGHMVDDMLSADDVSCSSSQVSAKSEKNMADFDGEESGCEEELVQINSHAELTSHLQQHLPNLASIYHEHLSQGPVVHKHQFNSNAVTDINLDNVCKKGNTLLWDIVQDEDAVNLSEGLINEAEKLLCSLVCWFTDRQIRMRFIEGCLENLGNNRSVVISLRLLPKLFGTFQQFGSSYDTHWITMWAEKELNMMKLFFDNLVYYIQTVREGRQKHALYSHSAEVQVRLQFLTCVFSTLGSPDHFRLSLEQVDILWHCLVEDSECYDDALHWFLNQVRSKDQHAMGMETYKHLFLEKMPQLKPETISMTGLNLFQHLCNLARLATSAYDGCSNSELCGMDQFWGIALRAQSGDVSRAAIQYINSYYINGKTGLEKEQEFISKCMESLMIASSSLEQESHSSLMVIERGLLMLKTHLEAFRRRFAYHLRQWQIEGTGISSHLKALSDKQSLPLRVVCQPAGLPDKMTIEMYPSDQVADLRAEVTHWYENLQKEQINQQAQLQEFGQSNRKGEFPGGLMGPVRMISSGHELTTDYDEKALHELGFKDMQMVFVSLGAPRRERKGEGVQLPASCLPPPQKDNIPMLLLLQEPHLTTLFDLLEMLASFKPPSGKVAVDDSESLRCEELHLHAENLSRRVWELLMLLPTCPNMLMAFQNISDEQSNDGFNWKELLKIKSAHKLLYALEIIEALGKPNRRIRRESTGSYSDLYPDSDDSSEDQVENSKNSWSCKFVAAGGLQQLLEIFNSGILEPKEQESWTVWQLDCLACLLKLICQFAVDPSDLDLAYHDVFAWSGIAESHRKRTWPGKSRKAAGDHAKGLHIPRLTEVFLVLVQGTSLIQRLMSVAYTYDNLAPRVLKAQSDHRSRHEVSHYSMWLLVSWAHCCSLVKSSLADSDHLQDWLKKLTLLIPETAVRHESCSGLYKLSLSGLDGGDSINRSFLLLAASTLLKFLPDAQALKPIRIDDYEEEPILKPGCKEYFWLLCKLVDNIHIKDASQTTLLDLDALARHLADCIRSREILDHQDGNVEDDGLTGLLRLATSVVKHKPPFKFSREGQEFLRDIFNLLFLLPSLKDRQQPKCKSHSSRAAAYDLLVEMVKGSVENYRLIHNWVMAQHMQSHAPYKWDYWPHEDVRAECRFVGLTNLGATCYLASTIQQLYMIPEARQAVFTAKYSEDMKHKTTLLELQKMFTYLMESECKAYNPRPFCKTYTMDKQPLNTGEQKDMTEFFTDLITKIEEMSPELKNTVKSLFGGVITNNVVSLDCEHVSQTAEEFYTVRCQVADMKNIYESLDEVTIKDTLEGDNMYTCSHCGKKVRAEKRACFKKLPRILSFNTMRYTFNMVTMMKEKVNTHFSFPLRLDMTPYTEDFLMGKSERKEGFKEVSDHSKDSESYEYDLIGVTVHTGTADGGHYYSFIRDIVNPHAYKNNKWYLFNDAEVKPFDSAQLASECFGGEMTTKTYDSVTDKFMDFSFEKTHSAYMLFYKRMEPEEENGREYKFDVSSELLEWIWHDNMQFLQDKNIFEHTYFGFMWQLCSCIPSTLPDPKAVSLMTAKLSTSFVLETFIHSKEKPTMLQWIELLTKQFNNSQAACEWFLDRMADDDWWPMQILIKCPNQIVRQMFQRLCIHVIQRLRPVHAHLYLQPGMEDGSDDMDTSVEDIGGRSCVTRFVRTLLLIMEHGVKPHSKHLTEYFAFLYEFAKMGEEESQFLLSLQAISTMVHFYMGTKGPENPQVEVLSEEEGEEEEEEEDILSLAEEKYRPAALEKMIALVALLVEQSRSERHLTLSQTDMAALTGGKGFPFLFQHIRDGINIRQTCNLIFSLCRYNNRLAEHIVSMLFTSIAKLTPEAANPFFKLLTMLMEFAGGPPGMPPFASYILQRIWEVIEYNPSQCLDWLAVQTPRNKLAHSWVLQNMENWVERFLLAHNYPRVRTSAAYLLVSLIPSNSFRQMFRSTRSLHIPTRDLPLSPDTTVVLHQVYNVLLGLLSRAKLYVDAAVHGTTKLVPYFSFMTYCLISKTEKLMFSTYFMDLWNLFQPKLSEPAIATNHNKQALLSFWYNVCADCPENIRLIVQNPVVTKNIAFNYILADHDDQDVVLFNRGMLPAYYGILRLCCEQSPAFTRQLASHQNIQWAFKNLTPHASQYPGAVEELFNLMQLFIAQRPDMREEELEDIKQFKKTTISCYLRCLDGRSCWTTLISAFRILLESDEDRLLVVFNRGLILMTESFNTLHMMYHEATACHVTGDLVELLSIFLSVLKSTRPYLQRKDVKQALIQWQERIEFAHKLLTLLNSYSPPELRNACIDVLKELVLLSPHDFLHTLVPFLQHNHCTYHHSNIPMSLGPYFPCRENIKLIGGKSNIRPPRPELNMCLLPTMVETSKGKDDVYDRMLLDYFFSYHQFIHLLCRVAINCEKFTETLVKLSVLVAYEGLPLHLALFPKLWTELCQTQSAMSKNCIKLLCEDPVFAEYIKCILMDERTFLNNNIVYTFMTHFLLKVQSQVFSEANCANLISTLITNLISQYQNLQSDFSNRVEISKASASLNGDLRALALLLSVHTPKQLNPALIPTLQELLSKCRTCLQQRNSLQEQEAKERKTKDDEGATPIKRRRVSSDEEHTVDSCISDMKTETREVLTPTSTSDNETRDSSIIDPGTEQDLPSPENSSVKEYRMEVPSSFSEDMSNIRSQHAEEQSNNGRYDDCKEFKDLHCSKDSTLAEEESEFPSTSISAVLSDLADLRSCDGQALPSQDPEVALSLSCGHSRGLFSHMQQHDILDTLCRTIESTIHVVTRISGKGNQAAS

CN(CCc1ncc(Br)cn1)C(=O)CCl.Cl
inactive: USP34 -0.228 | USP36 -0.122 | USP38 -0.00939 | USP39 0.3 | USP4 -0.0898

Source: the supplement of paper PMC11732987, “Enantioselective OTUD7B fragment discovery through chemoproteomics screening and high-throughput optimisation” (Communications Chemistry, 2025)
